SARS PLP yeast = qHTS of Yeast-based Assay for SARS-CoV PLP | S. cerevisiae expressing SARS-CoV PLpro, growth rescue | Potency, µM (doses to about 32.9 µM), without a hit: at the highest dose activity, positive = growth rescue, actives largely listed as activators | 330,000 compounds, 0.19% hits; calls by dose curve; further: 0% is about no effect; nearly all actives have a fitted effect of over 55% in size
Pf growth 96h = Primary qHTS for delayed death inhibitors of the malarial parasite plastid, 96 hour incubation; 320,000 compounds, 6.9% hits; P. falciparum luciferase reporter growth, 96 h; Potency, µM (top dose mostly 28.7 µM), for the others: at the top dose activity change, negative = inhibition, most hits filed as inhibitors; AID 504834, 2011; further: on the % scale 0 is the no-effect control and ±100 the full control effect
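P. falciparum expressing integrated firefly luciferase grown in erythrocytes (2% hematocrit, 0.05% parasitemia final) with compounds for 96 hours at 37 C, 5% CO2. Growth inhibition read as loss of luminescence after adding luciferase detection reagent.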
Pf growth 48h = Primary qHTS for delayed death inhibitors of the malarial parasite plastid, 48 hour incubation | 310,000 compounds, 5.9% hits | Potency, µM (top dose mostly 28.7 µM), without a hit: top-dose activity change, negative = inhibition, usual class: inhibitors | P. falciparum luciferase growth in erythrocytes, 48 h; further: on the % scale 0 is the no-effect control and ±100 the full control effect
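Parasite viability was followed by luminescence of a genomically integrated firefly luciferase. Cultures held 0.1% parasitemia at 2% hematocrit (final), incubated under 5% CO2 at 37 C.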
NS1 inh = qHTS Assay for Inhibitors of Influenza NS1 Protein Function | Potency, µM (doses to about 46.1 µM), for the others: at the highest dose activity, positive = more growth | 270,000 compounds, 0.4% hits; calls by dose curve; further: actives are rising curves; nearly all actives have a fitted effect of over 50% in size
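S. cerevisiae expressing influenza A NS1, grown in glucose, washed, then diluted 1:100 into pH 6.0 -URA galactose medium with 23 nl compound. Growth recovery read as OD600; NS1-free strain serves as control.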
* marks the source's active call; other numbers are inactive results; ? = inconclusive; nt = no result given; ! = a repeat was not active. Rows were chosen to be rich in hits. Some 10% of all compounds tested hit in one or more screens of this group. Unless noted, the call rests on the fitted dose curve; in most records, active means well fitted inhibition curve with a large enough effect; inconclusive means small, poorly fitted or top-dose-only effect, or another doubt; inactive means no such curve, though single readings can be large or run the other way. Potency means the concentration at half of the fitted maximal effect.

SMILES | SARS PLP yeast | Pf growth 96h | Pf growth 48h | NS1 inh
CN1CCN(C(c2ccccc2)c2nnnn2Cc2ccccc2)CC1 (configuration not stated) | 9% | -22% | 1% | 8%
CCOC(=O)c1cnc2c(c(C)nn2C)c1Oc1ccc(Cl)cc1 | -31% | 1.5µM* | ? | -34%
O=C(C1CCC(Cn2c(=S)[nH]c3ccccc3c2=O)CC1)N1CCN(c2ccccc2)CC1 (configuration not stated) | nt | nt | nt | -10%
C=CCn1c(=N)n(CC(=O)c2ccc(Br)cc2)c2ccccc21 | ? | 7% | ? | 20%
CN(/N=C/c1cccc(Br)c1)C1=NS(=O)(=O)c2ccccc21 | 0% | 42% | ? | 2%
CC(/C=C1\SC(=S)N(CCCC(=O)Nc2ccc(C(=O)O)cc2)C1=O)=C\c1ccccc1 | -23% | ? | ? | 15%
COc1cccc(-c2c(C#N)c(N)nc3c2c(C)nn3-c2ccccc2)c1O | -6% | 0.52µM* | 0.37µM* | -1%
COc1ccc(CCNC(=O)CCN2C(=O)c3cccc4cccc(c34)C2=O)cc1OC | 0% | 3% | 3% | nt
Cc1ccc(Cn2c(=O)c3c(nc4n3CCN4Cc3ccco3)n(C)c2=O)cc1 | 21% | 33% | 13µM* | ?
O=C(CSc1nnc(Cn2nnc3ccccc32)o1)Nc1cccc(Cl)c1 | -2% | 119% | 13% | 0%
COc1ccc(C2CC(C(F)(F)F)n3ncc(C(=O)Nc4cccc(O)c4)c3N2)cc1OC (configuration not stated) | 2% | nt | 10µM* | 19%
CC(=O)N1CCN(c2ccc(S(=O)(=O)NCCN(C(C)C)C(C)C)cc2[N+](=O)[O-])CC1 | -1% | 2% | -1% | -1%
COc1cccc(CNCc2cccc(Br)c2)c1OC | 0% | 249% | 5% | nt
C=CCn1c(SCC(=O)NCC)nc2sc3c(c2c1=O)CCC3 | -2% | ? | 7.4µM* | -9%
COc1ccccc1N1CCN(CCCCN2C(=O)C3CCCCN3C2=O)CC1 (configuration not stated) | 1% | 8.3µM* | -6% | -5%
O=C(CN1C(=O)C2CCCCC2C1=O)Nc1cccc(C(F)(F)F)c1 (configuration not stated) | -2% | nt | nt | nt
COc1ccc(CNCCc2cccc(F)c2)c2ccccc12 | -5% | 13µM* | ? | -18%
CCC(C)[C@@H](N)C(=O)N/N=C/c1cccc2nccnc12 (some centres not stated) | -1% | ? | ? | 0%
Cc1ccccc1-c1nn(-c2ccc(F)cc2F)cc1CNCCCN(C)C | 1% | ? | 2.6µM* | 0%
O=C(O)CN1C(=O)C(=O)N(Cc2ccc(Cl)cc2Cl)C1=O | 8% | 24% | nt | -2%
CCOC(=O)c1ccc(-[n+]2c(-c3ccccc3)cc(-c3ccccc3)cc2-c2ccccc2)cc1 | -1% | 1.2µM* | 2.9µM* | nt
Cc1ccc(-n2ccc(=O)c(C(=O)Nc3ccc(S(=O)(=O)N4CCOCC4)cc3)n2)cc1 | 6% | 0% | 23% | 1%
O=C(Nc1ccc(N2CCOCC2)cc1)C1CC(=O)N(c2ccc(F)cc2)C1 (configuration not stated) | 1% | 10µM* | -22% | 3%
O=C1NC(=Nc2ccc(Cl)cc2)SC1Cc1cc(Cl)ccc1Cl (configuration not stated) | 0% | ? | -12% | 15%
O=C(CN1C(=O)S/C(=C\c2cccs2)C1=O)Nc1ccc(O)c(C(=O)O)c1 | 8% | 10µM* | -12% | 19%
SMILES | SARS PLP yeast | Pf growth 96h | Pf growth 48h | NS1 inh
NC(=O)C1CCCN1S(=O)(=O)c1ccc2ccccc2c1 (configuration not stated) | 2% | ? | 21% | 1%
CCN(Cc1ccccc1)C(=O)c1oc2ccc(S(=O)(=O)N3CCOCC3)cc2c1C | 0% | 19% | ? | 3%
CC(C)N1CCC(=NNC(=O)c2cccs2)CC1 | -1% | 23% | 17% | -4%
O=C(CCC1CCCCC1)NNC(=O)c1cnccn1 | ? | ? | 13µM* | 5%
O=[N+]([O-])c1ccc(N2CCCC(C(F)(F)F)C2)c2ccncc12 (configuration not stated) | -51% | ? | 13µM* | -62%
CCN(CC)C(=O)Nc1cnc2ccccc2c1 | 1% | 2.3µM* | 50% | 0%
COCCn1ccc2c(OCC(=O)Nc3cc(OC)ccc3OC)cccc2c1=O | 2% | ? | 12µM* | nt
CCCCn1c(N)c(N(CC(C)C)C(=O)CC2CCCC2)c(=O)[nH]c1=O | -1% | -4% | ? | nt
Cc1cc(-c2cc(C(=O)NCc3ccccc3)on2)nc(NC2CCCC2)n1 | 0% | ? | ? | 10%
O=C(Nc1ccc(N2CCCC2)cc1)C(c1ccccc1)c1ccccc1 | 0% | 4.7µM* | nt | 17%
CC(NC(=O)C1CCC(C(=O)NC(C)c2ccccc2)CC1)c1ccccc1 (configuration not stated) | 13% | 0% | -4% | -3%
COc1ccc2c(CN3CC=C(c4ccccc4)CC3)cc(=O)oc2c1 | 0% | ? | ? | nt
COCCNc1nc(SC)nc2sc3c(c12)CCN(C)C3 | 0% | ? | 0% | 0%
Cc1cccc(NC(=S)NC(=O)c2ccc(Br)o2)c1C | -1% | -20% | -14% | 9%
O=C(O)c1ccc(N(Cc2ccccc2)S(=O)(=O)c2ccccc2)cc1 | 1% | 9.3µM*! | -4% | 4%
Cc1ccccc1CC1(CO)CCCN(C(=O)c2ccc(F)cc2)C1 (configuration not stated) | 1% | ? | -12% | -1%
COc1ccc(N=C(C)C2=C(O)COC2=O)cc1 | 7% | 0.33µM* | nt | 1%
O=C(O)CC1S/C(=N/N=C/c2ccccn2)NC1=O (configuration not stated) | 18% | ? | 5.2µM* | -2%
COc1ccc(N2C(=NC(=O)C3CCCCC3)SC3CS(=O)(=O)CC32)c(OC)c1 (configuration not stated) | -1% | ? | 1% | 12%
CN(C)CCNS(=O)(=O)c1ccc(N2CCN(c3ccc(F)cc3)CC2)c([N+](=O)[O-])c1 | 5% | ? | 12µM* | -15%
O=C(/C(Cl)=C/Nc1ccc(Br)cn1)C(F)(F)F | 0% | 33% | 0% | nt
NC(=O)CSc1nnc(-c2ccco2)n1-c1ccccc1 | 0% | 25% | -1% | 1%
COc1cccc(CNCc2ccccc2Br)c1OC | 2% | 9.3µM* | 3% | -8%
CCOC(=O)c1ccc(Oc2nc(NC)nc(OC)n2)cc1 | -7% | 1% | 13µM* | -20%

Source: PubChem BioAssay (National Center for Advancing Translational Sciences (NCATS))
